Data as given in PubChem BioAssay AID651568 (National Center for Advancing Translational Sciences (NCATS), 2012).
Out of some 1,200 compounds screened, about 55 (5%) were called active. Roughly 15% stayed inconclusive and do not appear here. Calls follow the shape of the dose curve; as a rule, active = well fitted inhibition curve with a large enough effect; inconclusive = small, poorly fitted or top-dose-only effect; inactive = no such curve, though single readings can be large or run the other way. For the sample, actives were picked, then their nearest neighbours and some compounds at random.

Experiment: qHTS Assay to Find Inhibitors of Chronic Active B-Cell Receptor Signaling: Hit Validation in Renilla Reporter Assay; also: nearly all actives have a fitted effect of over 70% in size
Conditions: TMD8 IkB-Renilla luciferase reporter, NF-kB signaling; series mostly up to 57.5 µM; activity change, negative = inhibition: at the top concentration
Summary of the method: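 Orthogonal secondary test of primary-screen hits in ABC-DLBCL cells carrying constitutively expressed IkB-Photinus and Renilla luciferase reporters, read by Dual-Glo luminescence; luciferases differ from the primary assay's click beetle enzymes, to exclude assay-specific artifacts.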
% is scaled to controls: 0 for no effect and ±100 for the full control effect; potency is read from the fitted curve at half-maximal effect.

Activity change, negative = inhibition, inactive:
COc1ccc([C@H]2CC(=O)C=C(c3ccc(OC)cc3OC)C2)cc1 9.69%
Cc1cc(C)cc(NS(=O)(=O)c2ccc(-c3cnc(C4CC4)o3)cc2)c1 25.8%
Cc1ccc(C)c(Cn2c(=O)n(-c3ccc(CC(=O)NCc4ccco4)cc3)c(=O)c3sccc32)c1 -11%
O=C(/C=C\c1ccco1)Nc1cc([N+](=O)[O-])ccc1F -0.37%
CC1CCc2c(sc(NC(=O)CSc3nc(N)cc(=O)[nH]3)c2C(N)=O)C1 (centres undefined) -9.45%
COc1ccc(/C=N\NC(=O)c2ccccc2F)cc1COc1ccc(F)cc1F -2%
CC1=CC(C)(C)N(S(=O)(=O)c2ccc(C)cc2)c2cc(C)ccc21 -7.09%
CCC1=Nc2cc(C(=O)NCc3ccco3)ccc2Sc2ccc(C)cc21 -16.4%
CCOc1ccccc1NS(=O)(=O)c1ccc(-c2cnc(C3CC3)o2)cc1 -5.07%
CC[C@]12c3[nH]c4cc(CCC(=O)N(C)C)ccc4c3CCN1C(=O)[C@@H](CC(=O)NCc1ccco1)C[C@@H]2C(=O)N1CCN(C(=O)c2ccco2)CC1 7.44%
Cc1ccc(/C=N/NC(=O)c2cc(-c3ccncc3)nc3ccccc23)o1 1.04%
Cc1ccc(OCCN2C(=O)C(=O)c3cc(C)ccc32)cc1 -29.2%
CC1CCCN(c2ccc([N+](=O)[O-])cc2C(=O)c2ccccc2)C1 (centres undefined) 1.52%
CCOC(=O)C(C)N1C(=O)S/C(=C/c2ccc3c(c2)n(C)c(=O)n3C)C1=O (centres undefined) 1.42%
COC(=O)CCC(=O)NC(=S)Nc1sc(C)c(C)c1C(N)=O 4.1%
Cc1ccc2c(c1)C(=O)C(=O)N2CC1COc2ccccc2O1 (centres undefined) -20.1%
CCOc1ccc(OCc2ccc(C(=O)N/N=C(\C)c3ccccn3)cc2)cc1 -3.8%
O=C(Cc1ccc(-n2c(=O)c3ccccc3n(Cc3ccccc3F)c2=O)cc1)NCC1CCCO1 (centres undefined) -0.408%
COc1ccc(NC(=S)N/N=C/c2ccc(F)cc2)cc1OC 2.21%
CCOc1ccc(S(=O)(=O)Nc2ccc3oc(C)c(C(=O)OCCOC)c3c2)cc1 9.42%
O=C(Oc1ccc2ccc(OC(=O)N3CCOCC3)cc2c1)N1CCOCC1 5.12%
C#C[C@]1(O)CC[C@H]2[C@@H]3CCc4cc(O)ccc4[C@H]3CC[C@@]21C -9.49%
CC(C)(C)c1ccc(C(=O)CCC(=O)NCc2ccccc2)cc1 -2.67%
CCn1ncc(C2=NOC(C(=O)NCc3ccccc3)C2)c1C (centres undefined) -18.4%
CCC(=NCCc1c(C)[nH]c2ccc(C)cc12)C1=C(O)CC(c2ccccc2)CC1=O (centres undefined) -14.9%
Cc1ccc(C(=O)O)cc1NC(=S)NC(=O)C(c1ccccc1)c1ccccc1 -23%
Oc1cccc(Nc2nc(N3CCOCC3)nc(N3CCOCC3)n2)c1 -26.5%
C=CCOc1ccc(/C=C2\SC(N)=NC2=O)cc1OC 1.12%
CNC(=S)N/N=C(\C)c1ccc2c(c1)OCCO2 -1.41%
Cc1ccc(COC(=O)c2cc([N+](=O)[O-])ccc2N2CCOCC2)cc1 -17.5%
CC1=NN(C(N)=S)C(=O)C1N=Nc1cccc([N+](=O)[O-])c1 (centres undefined) -13.6%
CCOC(=O)c1[nH]c(C)c(C(=O)c2cc(F)ccc2F)c1C -10.3%
COc1cc(/C=C2\OC(=O)c3c(OC)cccc32)ccc1O 1.72%
CCc1ccc(CNC(=O)Cc2ccc(NC(=O)C3=C(C)OCCS3)cc2)cc1 0.25%
COc1cc(/C=C2\N=C(c3ccccc3)NNC2=O)cc(OC)c1OC 24.1%
COc1cccc(C(=O)Nc2cc(NC(=O)c3cccs3)ccc2C)c1OC 12.1%
COc1ccccc1-c1nnc2sc(-c3ccc(N(C)C)cc3)nn12 2.63%
COc1ccc(S(=O)(=O)N2CCCCC2)cc1NS(=O)(=O)c1cc(Cl)ccc1Cl 32.2%
COc1cc(OC)cc(C(=O)Oc2c(CN3CCOCC3)cc(Cl)c3cccnc23)c1 1.92%
Cc1ccccc1Nc1nc(N)nc(COC(=O)c2cccc(S(=O)(=O)N(C)C)c2)n1 15%
COc1ccc(/C=C/C(=O)Nc2cc(S(=O)(=O)N3CCOCC3)ccc2OC)cc1 -11%
COC(=O)c1ccc(C)c(NS(=O)(=O)c2ccc(OC)cc2)c1 32.4%
Cc1ccc(Sc2c(CO)c(-c3ccccc3)nn2C)cc1 4.68%
CCN(c1ccccc1)S(=O)(=O)c1ccc(C(=O)NNC(=O)c2ccccc2F)cc1 1.63%
Cc1cccc(C(=O)N[C@H](C(=O)Nc2nc3ccccc3[nH]2)C(C)C)c1 -18.3%
CC(=O)OCC(=O)[C@@]1(O)CC[C@H]2[C@@H]3CCC4=CC(=O)C=C[C@]4(C)[C@H]3[C@@H](O)C[C@@]21C 0.226%
COc1ccc(Nc2cc3n(c(=O)n2)CCc2cc(OC)c(OC)cc2-3)c(C)c1 -11%
CC(C)n1c(SCC(=O)Nc2ccccc2)nc2c1c(=O)n(C)c(=O)n2C -2.3%
Cc1ccc(C)c(NS(=O)(=O)c2ccc(-c3cnc(C4CC4)o3)cc2)c1 -22.1%
O=C(COc1ccccc1-c1ccccc1)N/N=C/c1cccc2ccccc12 -0.961%
CCOc1ccccc1C(=O)N1CCN(c2cccc(Cl)c2)CC1 -20.3%
COc1cc2sc(-c3ccc(S(C)(=O)=O)cc3)c(C#CCO)c2cc1OC -5.66%
Cc1c(CCC(=O)N[C@@H](C)C(=O)O)c(=O)oc2cc3oc4c(c3cc12)CCCC4 -1.27%
COc1ccccc1CNS(=O)(=O)c1ccc(-c2cc(C)no2)cc1 3.45%
COc1cc(OC)c(OC)cc1/C=C/C(=O)c1ccc(NS(=O)(=O)c2ccc(C)cc2)cc1 -16.9%
CCOc1cc(Br)c(C=O)cc1OCC -3.14%
CCOc1ncccc1C(=O)N1CCN(c2cc(Cl)ccc2C)CC1 -5.04%
CCOC(=O)c1[nH]c2c(c1C)C(=O)CC(c1ccc(F)cc1)C2 (centres undefined) 8.44%
COc1ccc(C2CC(c3ccc(OC)c(OC)c3)=NN2C(=O)c2ccccc2)cc1 (centres undefined) -1.47%
COc1ccc(NC(=O)C(=O)c2cn(CC(=O)N3CCCC3)c3ccccc23)cc1 5.43%
CCN(C(=O)COC(=O)c1cc([N+](=O)[O-])ccc1N1CCOCC1)c1ccccc1 -5.41%
NC(=O)c1c(NC(=O)CSc2nc(N)cc(=O)[nH]2)sc2c1CCCC2 -13.8%
COc1ccc(S(=O)(=O)Nc2cc3c(C(C)=O)c(C)oc3c3ccccc23)cc1 24.7%
Nc1cc(=O)[nH]c(SCC(=O)Nc2cc(Cl)cc(Cl)c2)n1 19%
COc1ccc(-c2c(C)c3ccc(O)cc3oc2=O)cc1OC 28.9%
Cc1ccc(S(=O)(=O)n2cc(-c3ccccc3)c3ccccc32)cc1 4.15%
COc1ccc(CNc2nc(NCc3ccc(OC)cc3)c3ncn(C4CCCC4)c3n2)cc1 -20.9%
CCOC(=O)C1=C(COC(=O)/C=C/c2ccc(O)c(OC)c2)NC(=O)NC1C (centres undefined) -15%
Cc1ccc(C(=O)c2cc([N+](=O)[O-])ccc2N2CCCCC2)cc1C 1.06%
COc1ccc(-c2cnnn2-c2ccc(N)cc2)cc1OC 1.69%
CCN(CC)c1ccc(NC(=O)CN2CCN(CC(=O)Nc3ccccc3F)CC2)cc1 -0.989%
COc1ccc(C(=O)Nc2ccc(-n3nncc3-c3ccc(OC)c(OC)c3)cc2)cc1 -26.9%
COc1cc2c(cc1OC)-c1cc(Nc3ccc(C)cc3)nc(=O)n1CC2 -18.8%
COc1cc(C2C(C#N)=C(N)Oc3cc(N)ccc32)cc(OC)c1OC (centres undefined) -28.5%
C=CCn1c(SCC(=O)Nc2cccc(S(N)(=O)=O)c2)nc2sc(C)c(C)c2c1=O 5.08%
O=[N+]([O-])c1cc(/C=N/O)ccc1Sc1ccccc1 3.47%
COC(=O)c1cc(C(=O)N2CCN(c3cccc(Cl)c3)CC2)cc([N+](=O)[O-])c1 -0.459%
COc1ccc(NC(=O)Cn2nnc(-c3ccccc3NS(=O)(=O)c3ccc(OC)cc3)n2)cc1 15.7%
Cc1ccc(C(=O)c2cc([N+](=O)[O-])ccc2N2CCOCC2)c(C)c1 -2.34%
O=C(Cc1n[nH]c(=O)c2ccccc12)OCC(=O)c1ccc2c(c1)OCCO2 2.17%
COC(=O)C1=C(C)NC(C)=C(C(=O)OC)C1/C=C/c1ccccc1 22.2%
COc1cc(/C=C\C(=O)OCn2nnc3ccccc3c2=O)cc(OC)c1OC 3.59%
O=C1NC(=Nc2ccc(O)cc2)S/C1=C\C=C\c1ccco1 -0.0749%
COc1cc(NC(=S)NC(=O)c2ccccc2F)ccc1NC(=O)c1ccco1 -16.4%
O=C(NN=C1CCCC1)c1n[nH]c2c1CCCC2 0.76%
CCOC(=O)C1=C(C)NC(C)=C(C(=O)OCC)C1/C=C/c1ccccc1 12.9%
C=CCN(C(=O)CSC1=NC(=O)CN1C(C)=O)c1nc(C)c(-c2ccccc2)s1 58.9%
Cc1ccc(C(=O)c2cc([N+](=O)[O-])ccc2N2CCCCC2)c(C)c1 -15.6%
O=C(N/N=C/c1ccc(Cl)cc1)c1n[nH]c2c1CCCC2 -7.41%
CCOc1cccc(C2CC(=O)Nc3cc(OC)c(OC)cc32)c1 (centres undefined) 5.18%
Cc1ccc(/C=N/NC(=O)c2cc(-c3cccnc3)nc3ccccc23)cc1 -4.67%
O=C(/C=C/c1ccco1)NC(=S)Nc1cccc(-c2nc3ccccc3o2)c1 9.24%
Cc1nc(N2N=C(c3ccc(Cl)cc3)CC2c2ccco2)sc1C(=O)N(C)C (centres undefined) 2.02%
CC(=O)N1CC(=O)N=C1SCC(=O)Nc1nc(C)c(-c2ccccc2)s1 11.2%
CCOC(=O)c1c(C)n(C)c2ccc(OC)c(NC(=O)CN3CCC4(CC3)OCCO4)c12 0.686%
CCc1nc2ccccc2c(C(=O)OCc2nc3ccccc3c(=O)[nH]2)c1C -0.954%
NC(=S)N=Nc1c(O)n(Cc2ccc(Br)cc2)c2ccccc12 -29.3%
CCOC(=O)C1=C(C)NC(C)=C(C(=O)OCC)C1C(=O)OCC(=O)NCc1ccccc1OC 20.3%

Potency, active:
COc1ccc(/C=C/C(=O)c2cc(F)ccc2OC(=O)c2ccc(OC)c(OC)c2)cc1OC 7.57 µM
COc1ccc(/C=C2\CCc3ccccc3C2=O)cc1O 26.9 µM
Cc1ccc(C(=O)Sc2cccccc2=O)cc1 6.75 µM
Cc1cc(Cl)n2c(nc3cc(F)c(F)cc32)c1C#N 1.69 µM
CNCc1ccccc1Sc1ccc(O)c(O)c1 10.7 µM
CCOC(=O)c1c(C)[nH]c(C(=O)N/N=C/c2ccc(Br)cc2)c1C 10.7 µM
COc1ccc(/C=C/C(=O)c2cc(F)ccc2OC(=O)c2ccccc2OC)cc1OC 6.75 µM
O=Cc1ccccc1OCCOc1ccccc1C=O 12 µM
ClCc1nc2ccccc2c2ccccc12 23.9 µM
O=C(/C=C/c1ccc(O)cc1)c1ccc(O)cc1O 10.7 µM
CCCC(=O)OCCNc1cc(Sc2nccn2C)c2nonc2c1[N+](=O)[O-] 3.79 µM
O=S1(=O)C=C(Sc2nc3cc(Cl)ccc3o2)c2ccccc21 8.49 µM
Cc1ccc(C)c(-n2c3nc(=O)[nH]c(=O)c-3cc3cc([N+](=O)[O-])ccc32)c1 16.9 µM
Cc1ccc(/C=C/C(=O)c2nc3ccccc3[nH]2)cc1 16.9 µM
CC(C)N=C(NS(=O)(=O)c1ccccc1)C(Cl)(Cl)Cl 26.9 µM
Cc1cc(C)n(-c2nc3ccccc3c(=O)n2OCC#N)n1 16.9 µM
CCOc1cc(/C=C2\CN(C)C/C(=C\c3ccc(O)c(OCC)c3)C2=O)ccc1O 5.36 µM
COc1ccccc1C(=O)Nc1ccccc1SC(=O)c1ccccc1OC 23.9 µM
O=C(NN=C(c1ccccc1)c1ccccn1)c1ccccc1 26.9 µM
CC(=O)Nc1cc(N=Cc2ccc(O)cc2O)c(Cl)cc1Cl 12 µM
Cc1cccc(NS(=O)(=O)c2ccc(C3CCCCC3)cc2)n1 13.5 µM
